Laboratory results: PubChem BioAssay (NCATS)
Records with an inconclusive call do not appear. Activity calls are given as the source filed them. Calls follow the shape of the dose curve; as a rule, active = well fitted curve in either direction with a large enough effect (not every such curve was filed as active); inconclusive = small, poorly fitted or top-dose-only effect, or another doubt; inactive = flat fitted curve, though single readings scatter.

Experiment: NFAT Signaling Pathway (AID 444);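 also: carbachol stimulus at about its EC50 of 1 µM final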
Conditions: Jurkat NFAT-bla M1, carbachol, beta-lactamase ratio, 5 h; at 7.69 µM (top of the series) unless noted
How it was run: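 Read-out: CCF4 FRET ratio (460 nm/530 nm) after 1 h RT dye loading, used for %activity and AC50 from titration series. Cells: Jurkat NFAT-β-lactamase/M1 line, treated with compound plus 1 uM carbachol for 5 h, 37 °C.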
% is scaled to controls: 0 for no effect and ±100 for the full control effect.

Activity change, negative = inhibition, inactive:
CN(C)C(=O)c1ccc(-c2ccc3ncnc(NCCN4CCOCC4)c3c2)cc1 6.26%
COCCn1c(=O)c(-c2cccc(F)c2)nc2cncnc21 -5.24%
Cc1noc(C)c1-c1nccc(Nc2ccc(F)cc2)n1 -10.5%
COc1ccccc1-c1cc(Nc2ccn[nH]2)ncn1 2.51%
Cc1cnc(CNc2nc(-c3ccccc3Cl)nc3ccccc23)cn1 9.67%
CCNc1ncc2nc(-c3cccc(C#N)c3)c(=O)n(CCC#N)c2n1 -1.23%
c1ccc(CNc2ccnc(-c3cccnc3)n2)cc1 7.79%
CN(C)C(=O)c1ccc(-c2cncnc2N(C)Cc2ccco2)cc1 -12.8%
COc1ccccc1-c1cc(Nc2ccc(F)cc2)ncn1 -14.1%
CN(C)c1nc(-c2ccccc2C(F)(F)F)nc2ccccc12 0.537%
COc1ccccc1-c1nc(N(C)Cc2ccco2)c2ccccc2n1 -21.3%
COc1cccc(-c2cncnc2NCc2cccs2)c1 9.12%
c1ccc(Nc2ncncc2-c2ccoc2)cc1 0.789%
COc1ccccc1CNc1ccnc(-c2c(C)noc2C)n1 -13.8%
COCCn1c(=O)cnc2cnc(N(C)C)nc21 7.07%
COc1ccc(CNc2ccnc(-c3cccnc3)n2)c(OC)c1 -0.132%
Cc1cnc(CNc2ncnc3ccc(-c4ccc(C(=O)N(C)C)cc4)cc23)cn1 9.3%
COc1cccc(Cn2c(=O)cnc3cnc(Nc4ccccc4)nc32)c1 17.1%

Experiment: Stat Signaling Pathway (AID 446);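 also: ME-180 cervical cancer cells given 40 pM IL-6 alongside compound; SIE-controlled beta-lactamase reporter measured as 460/530 nm FRET emission ratio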
Conditions: ME-180 (cervical carcinoma) SIE beta-lactamase reporter, IL-6 stimulated, 5 h; at 7.69 µM (top of the series) unless noted
How it was run: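 IL-6/STAT signaling read in ME-180 cells via an SIE beta-lactamase reporter. Stimulus was 40 pM IL-6 (its AC50) for 5 hrs, so both activation and inhibition register.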

activity, negative = inhibition, inactive:
COc1ccccc1-c1nc(NCc2cccs2)c2ccccc2n1 21.2%
COc1ccc(CNc2ncncc2-c2ccoc2)c(OC)c1 -9.38%
COc1ccccc1-c1nccc(NCc2cccnc2)n1 0.0574%
CCNc1ncc2nc(C)c(=O)n(CCOC)c2n1 -7.84%
c1ccc(CNc2nc(-c3ccoc3)nc3ccccc23)cc1 12.7%
c1csc(CNc2nc(-c3ccoc3)nc3ccccc23)c1 -7.57%
N#Cc1cccc(-c2nc(NCc3cccs3)c3ccccc3n2)c1 -29.9%
CN(Cc1ccco1)c1ncncc1-c1ccc2c(c1)OCO2 -2.55%
CN(Cc1ccco1)c1ncncc1-c1cccnc1 17.1%
Cc1noc(C)c1-c1nc(N(C)C)c2ccccc2n1 4.14%
Cc1cnc(CNc2cc(-c3c(C)noc3C)ncn2)cn1 12.1%
CN(Cc1ccco1)c1nc(-c2ccc3c(c2)OCO3)nc2ccccc12 1.32%
N#Cc1cccc(-c2cncnc2NCCc2cnc[nH]2)c1 -1.18%
O=c1c(-c2cccs2)nc2cncnc2n1-c1ccccc1 -0.182%
COc1ccc2[nH]cc(CCNc3cc(-c4c(C)noc4C)ncn3)c2c1 -0.948%
CS(=O)(=O)Nc1cccc(-c2cc(NCc3ccccc3)ncn2)c1 -7.25%
COc1ccccc1-c1cncnc1NCc1ccccc1 -7.05%
COc1cccc(-c2nccc(NCc3cnc(C)cn3)n2)c1 13.7%
COc1ccc(CNc2ncncc2-c2ccc(N(C)C)cc2)c(OC)c1 0.205%
CN(C)C(=O)c1ccc(-c2ccc3ncnc(NCCN4CCOCC4)c3c2)cc1 -17.4%
COCCn1c(=O)c(-c2cccc(F)c2)nc2cncnc21 -1.12%
Cc1noc(C)c1-c1nccc(Nc2ccc(F)cc2)n1 1.44%
COc1ccccc1-c1cc(Nc2ccn[nH]2)ncn1 6.94%
Cc1cnc(CNc2nc(-c3ccccc3Cl)nc3ccccc23)cn1 -10.8%
CCNc1ncc2nc(-c3cccc(C#N)c3)c(=O)n(CCC#N)c2n1 14.1%
CN(C)C(=O)c1ccc(-c2cncnc2N(C)Cc2ccco2)cc1 3.83%
COc1ccccc1-c1cc(Nc2ccc(F)cc2)ncn1 -19.9%
CN(C)c1nc(-c2ccccc2C(F)(F)F)nc2ccccc12 7.02%
COc1ccccc1-c1nc(N(C)Cc2ccco2)c2ccccc2n1 8.04%
COc1cccc(-c2cncnc2NCc2cccs2)c1 -6.14%
c1ccc(Nc2ncncc2-c2ccoc2)cc1 5.02%
COc1ccccc1CNc1ccnc(-c2c(C)noc2C)n1 -17.2%
COCCn1c(=O)cnc2cnc(N(C)C)nc21 -2.06%
COc1ccc(CNc2ccnc(-c3cccnc3)n2)c(OC)c1 -2.65%
COc1cccc(Cn2c(=O)cnc3cnc(Nc4ccccc4)nc32)c1 -29.7%
